PPARg SRC2 recr: promotes SRC-2 coactivator recruitment by human PPARgamma. P37231. PPARgamma LBD-SRC-2 recruitment, biochemical. activation, % at 8 µM. hit rate 0.34% among 200,000. AID 1032; in the data active = activation above about 22%;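 also: 0% = vehicle and 100% = reference agonist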
Target sequence (P37231 whole entry, looked up, the tested form may be a part): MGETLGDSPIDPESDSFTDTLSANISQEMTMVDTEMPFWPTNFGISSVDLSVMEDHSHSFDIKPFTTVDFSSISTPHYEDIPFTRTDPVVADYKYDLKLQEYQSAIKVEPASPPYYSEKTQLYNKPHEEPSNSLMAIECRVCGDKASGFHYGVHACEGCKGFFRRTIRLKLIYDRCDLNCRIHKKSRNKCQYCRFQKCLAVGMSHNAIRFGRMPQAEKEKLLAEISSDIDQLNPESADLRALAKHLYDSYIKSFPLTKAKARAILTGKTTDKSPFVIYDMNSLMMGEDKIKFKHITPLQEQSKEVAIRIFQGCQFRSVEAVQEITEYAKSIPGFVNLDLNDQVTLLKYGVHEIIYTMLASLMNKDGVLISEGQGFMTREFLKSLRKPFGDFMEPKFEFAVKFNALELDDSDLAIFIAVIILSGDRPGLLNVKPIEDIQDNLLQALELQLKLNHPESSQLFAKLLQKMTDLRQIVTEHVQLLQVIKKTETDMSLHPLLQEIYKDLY
PPARg SRC3 recr: promotes SRC-3 coactivator recruitment by human PPARgamma; P37231; biochemical PPARgamma/SRC-3 coactivator recruitment assay; activation, % at 8 µM; hit rate 0.26% among 200,000; in the data active = activation above about 23%;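 also: 0% = DMSO and 100% = reference agonist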
PPARg SRC1 recr: promotes SRC-1 coactivator recruitment by human PPARgamma; P37231; PPARgamma-SRC-1 coactivator recruitment biochemical assay; activation, % at 8 µM; hit rate 0.41% among 200,000; in the data active = activation above about 19%;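 also: 0% = DMSO and 100% = reference agonist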
SRC2 TRFRET art: flags TR-FRET format artefacts in PPARgamma SRC-2 recruitment agonist screen; TR-FRET artefact counter-screen; active compounds read high; TR-FRET ratio at 8 µM; hit rate 0.4% among 200,000; AID 1049
SRC3 TRFRET art: flags TR-FRET format artefacts in PPARgamma SRC-3 recruitment agonist screen; TR-FRET ratio at 8 µM; hit rate 0.39% among 99,000; TR-FRET artefact counter-screen, PPARgamma/SRC-3 format; active compounds read high
SRC1 TRFRET art: flags TR-FRET format artefacts in PPARgamma SRC-1 recruitment agonist screen; TR-FRET detection artefact counter-screen, emission ratio; active compounds read high; TR-FRET ratio at 8 µM; hit rate 0.34% among 99,000; in the data active = TR-FRET ratio above about 2300
PPARg SRC2 conf: human PPARgamma SRC-2 recruitment agonism, confirmation; shares compounds with PPARg SRC3 recr; biochemical SRC-2 recruitment by PPARgamma; activation, % at 8 µM; hit rate 52% among 790; in the data active = activation above about 22%;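 also: 0% = vehicle alone and 100% = reference agonist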
PPARg SRC1 ag: human PPARgamma SRC-1 recruitment agonism, confirmation; activation, % at 8 µM; PPARgamma–SRC-1 coactivator recruitment biochemical assay; hit rate 43% among 790; shares compounds with PPARg SRC3 recr; in the data active = activation above about 20%;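 also: 0% = vehicle wells and 100% = reference agonist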
PPARg SRC3 conf: human PPARgamma SRC-3 recruitment agonism, confirmation; shares compounds with PPARg SRC3 recr; biochemical PPARgamma-SRC-3 coactivator recruitment, agonist mode; activation, % at 8 µM; hit rate 29% among 790; in the data active = activation above about 24%;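 also: 0% = vehicle wells and 100% = reference agonist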
Active calls of the source: *; / = no result shown. Only some compounds are listed: those with a hit (about 0.9% of all), similar ones and a draw of the others. Rule as the data show it, unless noted: active = TR-FRET ratio above about 2000; inactive = the rest.

SMILES | PPARg SRC2 recr | PPARg SRC3 recr | PPARg SRC1 recr | SRC2 TRFRET art | SRC3 TRFRET art | SRC1 TRFRET art | PPARg SRC2 conf | PPARg SRC1 ag | PPARg SRC3 conf
NN(CCO)C(=S)Nc1ccc(Cl)cc1 | 2 | 2 | 2 | 1512 | 1668 | 1820 | / | / | /
Cc1ccccc1NC(=S)N(CCN1CCOCC1)Cc1ccccc1F | -2 | 2 | 4 | 1384 | 1283 | 1452 | / | / | /
Cn1cccc1C(=O)NC(=O)COC(=O)c1ccccc1Sc1ccccc1C#N | 22* | 29* | 24* | 3090* | / | / | 19 | 19 | 10
NC(=O)Nc1ccc(C(=O)OCC(=O)NC2CCCCC2)cc1 | -1 | -2 | 4 | 1627 | 1600 | 1753 | / | / | /
CN1/C(=C/c2cc[n+](C)c3ccccc23)C=Cc2ccccc21 | 42* | 26* | 33* | 1994* | 2217* | 2343* | 5 | 4 | 5
Cc1cc(-c2n[nH]c(=S)n2-c2ccccc2)nn1C | 12 | 6 | 14 | 1825 | 1839 | 2186 | / | / | /
COCCn1c(=NC(=O)c2cc(-c3cccs3)nc3ccccc23)sc2cc(S(N)(=O)=O)ccc21 | 3 | 1 | 5 | 1698 | 1939 | 1979 | / | / | /
Cc1ccc2nc(N3CCN(S(=O)(=O)c4ccc(C)c(Cl)c4)CC3)c(C#N)cc2c1 | 6 | 29* | 22* | 1637 | / | / | 9 | 6 | 4
Cn1c(=O)cc(SCC(=O)NCCCN2CCOCC2)c2ccc(Cl)cc21 | 65* | 83* | 60* | 2615* | / | / | 47* | 31* | 32*
CN(CC1CCCO1)S(=O)(=O)c1ccc(C(=O)Nc2ccc3c(c2)OCO3)cc1 (stereo not drawn) | 11 | 3 | 4 | 1460 | 1432 | 1902 | / | / | /
C=CCn1c(-c2csc(-c3ccc(Cl)cc3)n2)n[nH]c1=S | 10 | 13 | 7 | 1851 | / | / | / | / | /
N#Cc1c(-c2ccccc2)cc(C2CC2)nc1SCC(=O)c1cccs1 | 7 | 12 | 24* | 2112* | / | / | 53* | 43* | 26*
O=C(O[C@@H]1OC2COC(=O)c3cc(O)c(O)c(O)c3-c3c(cc(O)c(O)c3O)C(=O)O[C@@H]([C@H]1O)[C@@H]2O)c1cc(O)c(O)c(O)c1 | 24* | 10 | 20 | 1547 | 1701 | 1985 | 8 | 7 | 2
Cc1ccc(-n2c(-c3cccc(C)c3)n[nH]c2=S)cc1 | 32* | 36* | 20* | 1998* | / | / | 30* | 22* | 21
CCCCCCCC(=O)N/N=C/c1cccnc1 | 6 | 9 | 20* | 1642 | / | / | 5 | 3 | 6
Cc1cccc(-c2nnc(SCC#N)n2-c2cccc(Cl)c2)c1 | -4 | -11 | 5 | 1440 | / | / | / | / | /
COc1cccc(C(=O)Nc2cc(-c3cn4cccnc4n3)ccc2C)c1 | 0 | 1 | -3 | 1546 | 1658 | 1786 | / | / | /
Cc1nnc(NC(=O)CSc2ccc3nnc(-c4cccnc4)n3n2)s1 | -2 | 0 | -9 | 1489 | 1529 | 1769 | / | / | /
O=C(OCn1ncc(Br)c(Br)c1=O)c1ccc(F)cc1 | 37* | 44* | 22* | 2296* | / | / | 43* | 29* | 31*
S=c1[nH]nc(-c2ccco2)n1-c1ccc(Cl)cc1 | 23* | 18 | 16 | 1660 | 2067* | 2279 | 18 | 9 | 11
Cn1c(=O)cc(SCC(=O)NCCN2CCN(c3ccccc3F)CC2)c2cc(Cl)ccc21 | 107* | 92* | 82* | 3707* | / | / | 59* | 39* | 42*
COc1ccc2cc(Br)ccc2c1CC(=O)NC(C)(C)C | 14 | 17 | 10 | 2017* | 2048 | 2214 | / | / | /
CCn1c(SCC(=O)OC)nnc1-c1ccncc1 | 2 | 3 | -3 | 1400 | / | / | / | / | /
C/C(=N/NS(=O)(=O)c1ccc(Cl)cc1)c1cccc(NC(=O)c2ccc(Cl)cc2Cl)c1 | 24* | -1 | 18 | 1666 | / | / | 7 | 8 | 5
O=C(CSc1ncnc2c1oc1ccccc12)Nc1ccccc1F | 13 | 27* | 33* | 1545 | / | / | 37* | 29* | 24
SMILES | PPARg SRC2 recr | PPARg SRC3 recr | PPARg SRC1 recr | SRC2 TRFRET art | SRC3 TRFRET art | SRC1 TRFRET art | PPARg SRC2 conf | PPARg SRC1 ag | PPARg SRC3 conf
O=C1c2cccc(OCC(=O)N3CCCc4ccccc43)c2CCN1Cc1ccc(Br)cc1 | -7 | -6 | 1 | 1367 | 1560 | 1638 | / | / | /
COc1ccc(/C=C/C(=O)OCC(=O)Nc2ccc(Cl)cn2)cc1 | 15 | 3 | 7 | 1660 | 1781 | 1771 | / | / | /
CCCCOc1ccc(/C=C/C(=O)OCC(=O)NC(=O)NCC(C)C)cc1OCC | 2 | 1 | -8 | 1391 | 1536 | 1810 | / | / | /
Cc1cccc(N2C(S)=C(C#N)C(=O)NC2c2ccco2)c1 (stereo not drawn) | 8 | 5 | 11 | 1620 | 1528 | 1809 | / | / | /
C=CCn1c(-c2csc(-c3ccc(OC)c(OC)c3)n2)n[nH]c1=S | 23* | 13 | 11 | 2116* | 1975 | 2209 | 20 | 15 | 14
CCn1c(=O)c(=O)[nH]c2cc(C(=O)Nc3ccc(S(=O)(=O)N4CCCC4)cc3)ccc21 | 10 | 26* | 13 | 1683 | / | / | 3 | 5 | 4
Cc1ccc(CN2C(=O)C3CCCN3c3ccc(C#N)cc32)cc1 (stereo not drawn) | 16 | 29* | 7 | 1578 | / | / | 12 | 14 | 8
Cc1cc(NS(=O)(=O)c2ccc(NC(=O)c3ccco3)cc2)no1 | 5 | 15 | 21* | 1513 | / | / | -1 | -4 | 0
Cc1ccc2nc(N3CCN(S(=O)(=O)c4ccc5c(c4)OCCO5)CC3)c(C#N)cc2c1 | 22* | 45* | 31* | 3423* | / | / | 14 | 8 | 6
c1ccc(Cc2nnc(Sc3ccccc3)c3ccccc23)cc1 | 117* | 113* | 65* | 4254* | / | / | 77* | 52* | 53*
CCOc1ccccc1-c1n[nH]c(=S)o1 | 39* | 50* | 28* | 2292* | / | / | 43* | 30* | 28*
CC(C)OC(=O)CNc1n[nH]c(=S)[nH]c1=O | 129* | 74* | 113* | 4518* | 4653* | 5153* | 106* | 78* | 71*
COc1cc2cc3c(N)c(C(=O)NCc4ccco4)sc3nc2cc1OC | 14 | 23 | 21* | 1949 | / | / | 2 | 2 | 3
CC(C)CC(=O)NC(=S)Nc1cccc2nsnc12 | 87* | 62* | 135* | 3677* | 4035* | 5013* | 137* | 105* | 81*
